# Source: PubChem (National Center for Advancing Translational Sciences (NCATS))
# HT1080 IDH1KD tx: toxicity to HT-1080 IDH1 knockdown cells (counter line); AID 686971; Potency, µM (top dose mostly 46.1 µM), hits mostly cytotoxic; HT-1080 IDH1 knockdown viability, ATP luminescence, 48 h; actives 2% (n = 360,000)
#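 % activity derives from luminescence (CellTiter-Glo), normalised to DMSO and no-cell wells. HT-1080-IDH1KD cells, 750/well, had 48 h compound exposure at 37 °C.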
# HT1080NT lethal: kills 2HG-producing HT-1080-NT fibrosarcoma cells | HT-1080-NT fibrosarcoma viability, CellTiter-Glo ATP luminescence, 48 h | AID 686970 | actives 1.6% (n = 360,000) | Potency, µM (titrated, usually from 46.1 µM), most hits filed as cytotoxic;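 note: NT is the 2HG producing partner of a matched IDH1 knockdown line; nearly all actives have a fitted effect of over 55% in size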
#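 Viability by CellTiter-Glo luminescence after 48 h compound exposure at 37C of HT-1080-NT cells (750/well, RPMI, 5% FBS). % activity scaled between DMSO wells and medium-only wells, then curve-fitted and categorized by curve class.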
# ELG1 repair inh: blocks ELG1-dependent DNA repair in HEK293T cells; HEK293T ELG1-luciferase reporter, luminescence, 16 h; DNA damage induced by 5-fluorouridine; AID 504467; actives 2.3% (n = 330,000); Potency, µM (top dose mostly 46.1 µM), actives largely listed as inhibitors; note: nearly all actives have a fitted effect of over 55% in size
#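 HEK293T cells expressing luciferase-tagged ELG1 (2,000/well) received 5-Fluorouridine plus compound or DMSO for 16 hr at 37 °C. Luciferase was read by ONE-Glo luminescence after 30 min at room temperature.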
# TDP1 cell noCPT: qHTS for Inhibitors of human tyrosyl-DNA phosphodiesterase 1 (TDP1): qHTS in cells in absence of CPT. Potency, µM (series often up to 46.2 µM), actives largely listed as inhibitors. actives 15% (n = 420,000). DT40 Tdp1-/- hTDP1 cells, no CPT, ATP luminescence, 48 h. AID 686978, 2013; note: nearly all actives have a fitted effect of over 55% in size
#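 Cells were dispensed at 400 per well, compounds added by pin tool, plates incubated ≥48 hr at 37 °C, then CellTiter-Glo added for 30 min at room temperature before luminescence reading. Line: DT40 Tdp1-/- complemented with hTDP1; camptothecin omitted.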
# DT40 TDP1 CPT: growth inhibition of DT40 Tdp1-/-;hTDP1 cells with camptothecin (screen for TDP1 inhibitors); chicken DT40 Tdp1-/-;hTDP1 cells + 20 nM CPT, ATP luminescence, 48 h; Potency, µM (highest dose often 46.2 µM), most hits filed as inhibitors; actives 12% (n = 420,000); note: nearly all actives have a fitted effect of over 55% in size
#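 Chicken DT40 Tdp1-/- cells complemented with human TDP1, 400 cells/well, exposed to compounds plus 20 nM camptothecin for at least 48 h at 37 C; viability read as ATP content by CellTiter-Glo luminescence.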
# IL1B secr inh: inhibitors of inflammasome signaling (IL-1 beta secretion). activity change, % at 57.5 µM. AID 743279. actives 4.7% (n = 360,000). THP-1 LPS/ATP IL-1B secretion, AlphaLISA, 16 h; active compounds read low; in the data active = activity change below about -50%; inconclusive = mostly about -30% to -49%
#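 THP-1 cells pretreated 1 hr with compounds (up to 57.5 uM final), then stimulated with LPS (250 ng/mL final) plus ATP (1.25 mM final); secreted IL-1B measured by AlphaLISA after 16 hr, decreased signal indicating inhibition.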
# Hits are given with their value; n = inactive; u = inconclusive; x = no result shown; [ ] = dose if it differs, or a comment. An excerpt weighted towards active compounds, which were near 19% of everything screened. Unless noted, calls come from the whole dose curve; as a rule, active = well fitted curve in the direction sought with a large enough effect; inconclusive = small, poorly fitted or top-dose-only effect, or another doubt; inactive = no such curve, though single readings can be large; an effect the other way counts as inactive or inconclusive.
SMILES,HT1080 IDH1KD tx,HT1080NT lethal,ELG1 repair inh,TDP1 cell noCPT,DT40 TDP1 CPT,IL1B secr inh
Cc1cccc(-c2c3c(=O)n(C)c(=O)n(C)c3cn2-c2cc(N)c(Cl)cc2Cl)c1,x,x,x,3.7µM,5.8µM,x
Cc1ccc(C(=O)Nc2cc(S(=O)(=O)N3CCOCC3)ccc2N2CCCC2)cc1,n,n,n,u,n,u
Cc1c(Cl)cccc1NC(=O)c1cc2nc(-c3ccc4c(c3)OCO4)cc(C(F)(F)F)n2n1,x,x,x,n,n,x
NCCC1CN(C(=O)OCc2ccccc2)c2ccccc21 (centres undefined),u,n,x,5.2µM,5.8µM,n
COc1ccc(-n2nnnc2-c2cccc(OC)c2)cc1,1.64µM,u,n,0.581µM,0.82µM,n
Cc1ccc(S(=O)(=O)n2nc(OC(=O)c3c(-c4ccccc4Cl)noc3C)cc2N)cc1,u,n,u,14.6µM,18.4µM,n
CSCC[C@H](NC(=O)[C@@H]1CSC2c3ccccc3C(=O)N21)C(=O)N1CCC[C@H]1CO (some centres undefined),n,n,n,n,n,n
Cc1ccccc1CN1c2ccccc2-c2nc(SCC(=O)c3ccccc3)ncc2S1(=O)=O,x,x,x,n,n,x
CCC(=O)NC(=S)Nc1ccc(NC(=O)COc2ccc([N+](=O)[O-])cc2)cc1,n,n,u,23µM,u,n
NC(Cc1ccc(Cl)cc1)c1csc(Nc2ccc(S(N)(=O)=O)cc2)n1 (centres undefined),u,u,x,9.2µM,14.6µM,u
Cc1cccc(N2CCN(S(=O)(=O)c3ccc4c(c3)C(C(C)C)C(=O)N4)CC2)c1C (centres undefined),x,x,x,12µM,5.2µM,x
CCN1CCN(C(c2cccc(Cl)c2)c2c(O)cc(C)n(CCOC)c2=O)CC1 (centres undefined),x,x,x,n,n,x
CC1(C)CN(C(Cc2ccccc2)C(N)=O)C1=O (centres undefined),n,n,n,n,n,n
CCOC(=O)C1(C)CCN1C(=O)c1ccc(C(C)(C)C)cc1 (centres undefined),n,n,x,20.6µM,16.4µM,n
COc1ccc([C@H]2CC(=O)C=C(c3c(OC)cccc3OC)C2)cc1,5.8µM,4.61µM,n,2.06µM,2.91µM,n
COc1ccc(/C=C/C(=O)OCC(=O)Nc2ccc(N3CCOCC3)cc2)cc1OC,n,n,n,n,n,n
CC(C)c1cc(C(=O)NCc2ccc(F)cc2)c(N)s1,n,n,x,u,u,n
COc1ccc(NC(=S)N(CCCN2CCCC2)Cc2cccs2)cc1,n,n,n,n,n,n
CCCC1=Nc2cc(C(=O)NC3CCCC3)ccc2Sc2ccc(C)cc21,x,x,x,1µM,1.5µM,x
C[C@@H]1C(=O)NC2=Nc3cccc(Cl)c3CN21,x,x,x,n,n,x
Cn1c(NC(=O)C[n+]2cc(-c3ccc(Cl)c(Cl)c3)n3c2CCC3)cc(=O)n(C)c1=O,n,n,n,u,n,n
OCCN1CCN(C2CCC(c3ccc(F)cc3)c3ccc(F)cc32)CC1 (centres undefined),23µM,18µM,x,8.2µM,u,-76
O=C(CN(Cc1ccco1)C(=O)Cn1nnc(-c2cccs2)n1)NCC1CCCO1 (centres undefined),n,n,n,n,n,n
COc1ccc(NC(=O)C(=O)NCCC2CCCCN2S(=O)(=O)c2ccccc2)cc1 (centres undefined),13µM,u,u,2.91µM,4.11µM,n
COC(=O)/C(C#N)=C/c1ccc(N2CCOCC2)c([N+](=O)[O-])c1,n,n,n,n,n,n
Cc1ccc(S(=O)(=O)Nc2ccc3nc(N)sc3c2)cc1,u,n,u,12µM,13µM,n
CC(C)(C)NC(=O)C(c1ccc(F)cc1)N(Cc1ccco1)C(=O)CCC(=O)Nc1ccccn1 (centres undefined),n,n,n,n,n,n
CCOC(=O)c1cc2c(=O)n3ccccc3nc2n(Cc2ccco2)c1=NC(=O)c1cccc(C)c1,x,x,x,u,23µM,x
Cn1c(=S)ccc2ccccc21,n,n,n,n,n,n
O=C(O)CCCN1C(=O)/C(=C\c2ccccc2OCc2ccccc2)SC1=S,n,n,n,n,n,n
